Data taken from PubChem BioAssay (Tox21).
Values joined by “and” are separate entries in the source; they are usually repeats but may differ in a detail not shown here. Equal values may be shown once. Records with an inconclusive call do not appear. Active and inactive are the calls of the source. Unless noted, calls come from the whole dose curve; as a rule, active = well fitted curve in the direction sought with a large enough effect in the repeat runs; inconclusive = weak or mixed curves; inactive = no such curve, though single readings can be large; an effect the other way counts as inactive or inconclusive.

Experiments:
[1] = qHTS assay to identify small molecule agonists of the estrogen receptor alpha (ER-alpha) signaling pathway in the presence of an antagonist - cell viability counter screen (AID 1259386);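 note: cells exposed to compounds for 22 h at 37 °C before the viability read; nearly all actives have a fitted effect of over 30% in size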; note: potency is the fitted concentration of half-maximal effect
Summary of the method: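 VM7Luc4E2 cells (endogenous full-length ER-alpha, 4×ERE-luciferase) were held 5 days in phenol red-free medium with 10% charcoal-stripped FBS, plated, then given 10.0nM ICI-182,780 and compounds at 15 concentrations for 22hr at 37C; viability read by CellTiter-Fluor fluorescence.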

[2] = target: Progesterone receptor (Homo sapiens) (UniProt P06401); experiment: qHTS assay to identify small molecule agonists of the progesterone receptor (PR) signaling pathway (AID 1346784; calls by dose curve; note: nearly all actives have a fitted effect of over 30% in size)
Sequence of Progesterone receptor (Homo sapiens) (P06401 whole entry, looked up): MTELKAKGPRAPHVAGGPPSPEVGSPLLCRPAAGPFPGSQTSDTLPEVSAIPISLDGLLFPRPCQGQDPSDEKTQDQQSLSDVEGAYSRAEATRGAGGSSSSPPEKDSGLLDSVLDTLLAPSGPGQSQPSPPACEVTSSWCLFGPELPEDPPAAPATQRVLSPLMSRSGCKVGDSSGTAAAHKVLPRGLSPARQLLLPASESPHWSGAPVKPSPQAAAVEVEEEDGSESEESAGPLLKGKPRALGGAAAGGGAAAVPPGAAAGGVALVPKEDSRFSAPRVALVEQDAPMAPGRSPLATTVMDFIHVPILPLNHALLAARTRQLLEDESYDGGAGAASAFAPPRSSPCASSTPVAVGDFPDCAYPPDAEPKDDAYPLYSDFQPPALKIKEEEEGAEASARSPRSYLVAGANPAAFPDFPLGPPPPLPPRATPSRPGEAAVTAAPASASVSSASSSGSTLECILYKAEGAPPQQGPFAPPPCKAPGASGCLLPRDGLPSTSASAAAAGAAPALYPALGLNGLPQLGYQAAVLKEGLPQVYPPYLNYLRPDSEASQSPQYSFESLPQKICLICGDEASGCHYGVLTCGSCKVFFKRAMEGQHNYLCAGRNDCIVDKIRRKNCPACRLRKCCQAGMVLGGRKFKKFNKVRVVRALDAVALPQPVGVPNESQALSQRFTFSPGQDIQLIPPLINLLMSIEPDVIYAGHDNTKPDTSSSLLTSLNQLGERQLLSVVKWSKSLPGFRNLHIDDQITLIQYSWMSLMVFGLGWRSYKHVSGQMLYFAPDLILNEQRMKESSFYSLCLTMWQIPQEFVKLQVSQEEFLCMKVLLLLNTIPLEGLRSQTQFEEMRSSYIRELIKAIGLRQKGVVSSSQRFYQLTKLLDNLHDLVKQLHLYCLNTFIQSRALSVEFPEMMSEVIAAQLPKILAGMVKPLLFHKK
Summary of the method: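 PR-UAS-bla HEK 293T cells (beta-lactamase reporter under UAS) in 2% charcoal-stripped FBS, dosed with 23 nL compound after 6 hr, incubated 16hr at 37C. LiveBLAzer B/G FRET substrate added, fluorescence read after 2 hours.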

[3] = qHTS assay to identify small molecule antagonists of the progesterone receptor (PR) signaling pathway - cell viability counter screen (AID 1346798); note: nearly all actives have a fitted effect of over 50% in size; note: potency is the fitted concentration of half-maximal effect
Summary of the method: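 PR-UAS-bla HEK293T cells, 3,000/well in 2% charcoal-stripped FBS medium, dosed with compounds plus R5020 agonist and incubated 16 h at 37C. Viability then measured in the same wells by CellTiter-Glo luminescence after 30 min at RT.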

[4] = qHTS assay to identify small molecule agonists of the progesterone receptor (PR) signaling pathway - cell viability counter screen (AID 1346799; calls by dose curve; note: nearly all actives have a fitted effect of over 45% in size; note: potency is the fitted concentration of half-maximal effect)
Summary of the method: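 Counter screen in the PR-UAS-bla HEK293T wells (2% charcoal-stripped FBS, 16 h compound exposure at 37 C) after the bla read. CellTiter-Glo added, 30 min at room temperature, luminescence read as cell viability.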

[5] = qHTS assay to identify small molecule antagonists of the TGF-beta/Smad signaling pathway - cell viability counter screen (AID 1346824); note: nearly all actives have a fitted effect of over 50% in size; note: potency is the fitted concentration of half-maximal effect
Summary of the method: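 Cytotoxicity counter-screen run in the same wells as the beta-lactamase Smad reporter read: CellTiter-Glo luminescence after 30 min at room temperature. HEK 293T SBE-bla cells had 5 hr compound exposure at 37 C with TGF-beta1 (0.25 ng/mL stock).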

[6] = qHTS assay to identify small molecule agonists of the TGF-beta/Smad signaling pathway - cell viability counter screen (AID 1346829); note: nearly all actives have a fitted effect of over 45% in size; note: potency is the fitted concentration of half-maximal effect
Summary of the method: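 In parallel with the Smad reporter read, viability of HEK 293T cells stably carrying SBE-bla is quantified by ATP luminescence following 5 hr compound treatment.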

[7] = qHTS assay to identify small molecule agonists of the TGF-beta/Smad signaling pathway (AID 1346859; active = well fitted activation curve with a large enough effect in the signal ratio in the repeat runs, not every such curve was filed as active; the % refers to the signal ratio; note: series mostly up to about 77 µM)
Summary of the method: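 SBE-bla HEK293T cells plated overnight, then compound exposure for 5 h at 37 C. Beta-lactamase reporter read with LiveBLAzer B/G FRET substrate after 2 h at room temperature, fluorescence at 405 nm excitation, 460/530 nm emission.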

[8] = Human pregnane X receptor (PXR) small molecule agonists, qHTS cell viability counter screen (AID 1346977); note: nearly all actives have a fitted effect of over 50% in size; note: potency is the fitted concentration of half-maximal effect
Summary of the method: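 PXR-Luc HepG2 cells (2,000/well, 5% charcoal-stripped FBS) preincubated 5 hr, then exposed to compounds 24 hr at 37 C. Viability read in the same wells by CellTiter-Fluor fluorescence, reagent added at 23 hr, 1 hr incubation.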

[9] = Caspase-3/7 induction in HepG2 cells by small molecules, qHTS assay (AID 1346978); note: nearly all actives have a fitted effect of over 15% in size
Summary of the method: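 Caspase-3/7 induction was measured by Caspase-Glo 3/7 luminescence (30 min, room temperature) after a 17 hr compound exposure of wild-type HepG2 cells seeded at 2,000 per well and pre-incubated 5 hr.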

[10] = Caspase-3/7 induction in CHO-K1 cells by small molecules, qHTS cell viability counter screen (AID 1346979); note: nearly all actives have a fitted effect of over 35% in size; note: potency is the fitted concentration of half-maximal effect
Summary of the method: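 Wild-type CHO-K1 cells (1,500/well) treated with compound after 5 h plating; after 16 h at 37C, viability read as CellTiter-Fluor fluorescence following 1 h reagent incubation, in the same wells as the caspase read.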

[11] = Caspase-3/7 induction in CHO-K1 cells by small molecules, qHTS assay (AID 1346980); note: nearly all actives have a fitted effect of over 15% in size
Summary of the method: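 Luminescent Caspase-Glo 3/7 read (30min, room temperature) quantified apoptosis induction. Cells were wild-type CHO-K1, treated with compound for 17hr at 37 C and 5% CO2.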

[12] = target: Nuclear receptor subfamily 1 group I member 2 (Homo sapiens) (UniProt O75469); experiment: Human pregnane X receptor (PXR) small molecule agonists, qHTS assay (AID 1346982); note: nearly all actives have a fitted effect of over 35% in size; note: potency is the fitted concentration of half-maximal effect
Sequence of Nuclear receptor subfamily 1 group I member 2 (Homo sapiens) (O75469 whole entry, looked up): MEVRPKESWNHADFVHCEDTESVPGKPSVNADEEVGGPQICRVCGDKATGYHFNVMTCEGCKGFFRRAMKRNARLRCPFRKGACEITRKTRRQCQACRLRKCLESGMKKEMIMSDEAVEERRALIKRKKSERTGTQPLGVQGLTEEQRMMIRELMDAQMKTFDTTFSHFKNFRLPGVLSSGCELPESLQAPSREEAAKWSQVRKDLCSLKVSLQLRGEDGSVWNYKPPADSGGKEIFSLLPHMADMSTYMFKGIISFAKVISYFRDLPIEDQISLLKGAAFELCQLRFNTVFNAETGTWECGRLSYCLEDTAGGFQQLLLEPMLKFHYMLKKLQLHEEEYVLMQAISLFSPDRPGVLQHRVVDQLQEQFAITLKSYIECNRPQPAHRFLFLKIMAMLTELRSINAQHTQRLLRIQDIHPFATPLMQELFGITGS
Summary of the method: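 PXR-Luc HepG2 cells (CYP3A4 promoter-driven luciferase) were seeded in medium with 5% charcoal-stripped FBS, left 5 hr at 37 C, then exposed to compounds in DMSO for 24 hr. Luminescence was read after ONE-Glo addition.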

[13] = target: Acetylcholinesterase (Homo sapiens) (UniProt P22303); experiment: Acetylcholinesterase (AChE) small molecule antagonists: colormetric cell-based qHTS assay (AID 1347395; calls by dose curve; note: nearly all actives have a fitted effect of over 30% in size)
Sequence of Acetylcholinesterase (Homo sapiens) (P22303 whole entry, looked up): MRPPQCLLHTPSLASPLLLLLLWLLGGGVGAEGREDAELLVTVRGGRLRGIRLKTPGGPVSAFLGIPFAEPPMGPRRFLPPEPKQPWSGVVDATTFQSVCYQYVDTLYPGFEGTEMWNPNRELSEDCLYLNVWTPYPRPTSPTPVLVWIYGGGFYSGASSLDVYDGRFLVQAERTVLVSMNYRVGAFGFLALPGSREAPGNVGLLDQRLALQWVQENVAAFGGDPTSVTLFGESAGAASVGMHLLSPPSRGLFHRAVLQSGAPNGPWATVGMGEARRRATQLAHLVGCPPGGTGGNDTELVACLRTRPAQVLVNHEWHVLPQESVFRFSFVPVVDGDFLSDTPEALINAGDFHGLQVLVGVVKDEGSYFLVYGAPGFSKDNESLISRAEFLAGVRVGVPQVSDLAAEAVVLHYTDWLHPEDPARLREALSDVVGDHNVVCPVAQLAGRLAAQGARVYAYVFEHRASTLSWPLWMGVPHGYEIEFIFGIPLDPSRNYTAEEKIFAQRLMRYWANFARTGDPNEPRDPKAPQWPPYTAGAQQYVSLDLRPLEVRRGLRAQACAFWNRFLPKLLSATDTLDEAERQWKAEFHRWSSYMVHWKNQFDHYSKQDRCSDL
Summary of the method: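 SH-SY5Y cells attached overnight, exposed to compound 30 min at 37 C, then given DTNB/acetylthiocholine; after 90 min at 37 C, colorimetric thiocholine read gives cellular AChE activity.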

[14] = target: Progesterone receptor (Homo sapiens) (UniProt P06401); experiment: qHTS assay to identify small molecule antagonists of the progesterone receptor (PR) signaling pathway (AID 1346795; active = well fitted inhibition curve with a large enough effect in the signal ratio in the repeat runs, not every such curve was filed as active; the % refers to the signal ratio)
Summary of the method: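 PR-UAS-bla HEK293T cells with beta-lactamase reporter under UAS control, in 2% charcoal-stripped FBS, treated with compounds plus 1 nM promegestone (R5020, final) for 16 hr at 37C. Read-out: FRET beta-lactamase substrate fluorescence after 2 hr at room temperature.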

[15] = target: Thyrotropin-releasing hormone receptor (Homo sapiens) (UniProt P34981); experiment: qHTS assay to identify small molecule antagonists of the thyrotropin-releasing hormone receptor (TRHR) signaling pathway (AID 1346877; active = well fitted inhibition curve with a large enough effect in the repeat runs, not every such curve was filed as active; note: series mostly up to about 51 µM)
Sequence of Thyrotropin-releasing hormone receptor (Homo sapiens) (P34981 whole entry, looked up): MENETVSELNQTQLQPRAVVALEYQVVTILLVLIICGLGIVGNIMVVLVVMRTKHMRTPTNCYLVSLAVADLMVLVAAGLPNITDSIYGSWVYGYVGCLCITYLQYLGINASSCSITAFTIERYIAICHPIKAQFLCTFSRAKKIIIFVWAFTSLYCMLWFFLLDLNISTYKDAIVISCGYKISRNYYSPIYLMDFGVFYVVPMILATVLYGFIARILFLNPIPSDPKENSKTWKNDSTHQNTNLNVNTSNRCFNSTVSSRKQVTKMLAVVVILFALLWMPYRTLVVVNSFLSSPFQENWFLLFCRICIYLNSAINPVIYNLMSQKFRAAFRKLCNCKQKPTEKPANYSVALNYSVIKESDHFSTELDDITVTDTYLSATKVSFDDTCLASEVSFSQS
Summary of the method: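 TRHR-expressing HEK293 cells were seeded, cultured 18 h at 37 °C, then loaded with calcium dye for 2 h. Compounds were pre-incubated 5 min at room temperature before 1 nM TRH (final) was added, and kinetic fluorescence was recorded for 3 min.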

[16] = target: Thyrotropin-releasing hormone receptor (Homo sapiens) (UniProt P34981); experiment: qHTS assay to identify small molecule agonists of the thyrotropin-releasing hormone receptor (TRHR) signaling pathway (AID 1346891; calls by dose curve; note: series mostly up to about 58 µM)
Summary of the method: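 HEK293 cells expressing TRHR plated 18 h at 37 C/5% CO2, calcium dye-loaded 2 h at 37 C, then compound added (agonist mode); kinetic calcium fluorescence read 3 min at 1 s intervals; 15 concentrations in triplicate.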

[17] = Caspase-3/7 induction in HepG2 cells by small molecules, qHTS cell viability counter screen (AID 1346981); note: nearly all actives have a fitted effect of over 30% in size; note: potency is the fitted concentration of half-maximal effect
Summary of the method: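 Wild-type HepG2 cells (2,000/well) were allowed to settle for 5 hr at 37 C, 5% CO2, then dosed with compounds in DMSO by pin transfer. After 16 hr at 37 C, CellTiter-Fluor was added and fluorescence read 1 hr later.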

[18] = target: Nuclear receptor subfamily 1 group I member 2 (Rattus norvegicus) (UniProt Q9R1A7); experiment: Rat pregnane X receptor (rPXR) activation by small molecules, qHTS assay (AID 1346983); conditions: rPXR luciferase reporter cells, One-Glo luminescence, 24 h; hits give high values; note: nearly all actives have a fitted effect of over 20% in size
Sequence of Nuclear receptor subfamily 1 group I member 2 (Rattus norvegicus) (Q9R1A7 whole entry, looked up): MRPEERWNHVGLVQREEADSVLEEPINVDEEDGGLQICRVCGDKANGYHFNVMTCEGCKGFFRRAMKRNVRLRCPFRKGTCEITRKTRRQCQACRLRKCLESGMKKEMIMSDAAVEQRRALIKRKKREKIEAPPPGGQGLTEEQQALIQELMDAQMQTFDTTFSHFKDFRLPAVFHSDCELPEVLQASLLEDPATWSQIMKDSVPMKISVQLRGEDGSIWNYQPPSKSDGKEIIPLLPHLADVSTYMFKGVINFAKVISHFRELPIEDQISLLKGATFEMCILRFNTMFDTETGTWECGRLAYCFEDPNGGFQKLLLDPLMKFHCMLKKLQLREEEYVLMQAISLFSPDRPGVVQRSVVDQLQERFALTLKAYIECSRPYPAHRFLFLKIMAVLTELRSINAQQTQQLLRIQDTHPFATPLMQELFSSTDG
Summary of the method: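 Luminescent readout (One-Glo luciferase, 30 min room temperature) followed 24 hr compound treatment at 37 C of rPXR cells plated 2,000 per well and preincubated 5hr; qHTS format with compounds delivered in DMSO.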

[19] = target: Nuclear receptor subfamily 1 group I member 2 (Homo sapiens) (UniProt O75469); experiment: CYP3A4 induction through human pregnane X receptor (PXR) by small molecules, qHTS assay (AID 1346984); note: nearly all actives have a fitted effect of over 40% in size
Summary of the method: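 DPX-2 cells (HepG2 co-transfected with PXR and CYP3A4 promoter-luciferase) treated with compounds 24 h at 37C; luciferin-IPA CYP3A4 substrate 3uM final added for 3 h, then One-Glo; luminescence read. qHTS format.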

[20] = target: Nuclear receptor subfamily 1 group I member 2 (Homo sapiens) (UniProt O75469); experiment: Human pregnane X receptor (PXR) activation by small molecules, qHTS assay (AID 1346985); note: nearly all actives have a fitted effect of over 40% in size
Summary of the method: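 DPX-2 cells (HepG2 co-transfected with a PXR response element and a CYP3A4-promoter luciferase construct) were seeded at 2,000 per well, rested 5 hr at 37C, then exposed to DMSO-dissolved compounds for 24 hr. Activation was read as luciferase luminescence.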
% is set by controls: 0 for no effect and ±100 for the full control effect.

CCCSP(=S)(OCC)Oc1ccc(SC)cc1 (configuration not stated)
active: Potency [12] 17.2 µM
inactive: Potency [1] | Potency [2] | Potency [3] | Potency [4] | Potency [5] | Potency [6] | outcome [7] | Potency [8] | Potency [9] | Potency [10] | Potency [11] | Potency [13]

CCCC1CCCCN1 (configuration not stated)
inactive: Potency [1] | Potency [2] | Potency [14] | Potency [4] | Potency [5] | outcome [7] | Potency [15] | outcome [16] | Potency [8] | Potency [9] | Potency [10] | Potency [11] | Potency [17] | Potency [12] | max activation [18] -2.95% | outcome [19] | Potency [20] | Potency [13]

SCc1ccccc1
inactive: Potency [1] | Potency [2] | Potency [3] | Potency [5] | Potency [6] | outcome [7] | Potency [15] | outcome [16] | Potency [8] | Potency [9] | Potency [10] | Potency [11] | Potency [17] | Potency [12] | Potency [13]

CC(C)(C)N(NC(=O)c1ccc(Cl)cc1)C(=O)c1ccccc1
active: Potency [1] 4.83 µM | Potency [10] 12.1 µM
inactive: Potency [2] | Potency [3] | Potency [4] | Potency [5] | Potency [6] | outcome [7] | Potency [15] | outcome [16] | Potency [9] | Potency [11] | Potency [13]

CCCN(CCC)c1c([N+](=O)[O-])cc(C(C)C)cc1[N+](=O)[O-]
inactive: Potency [1] | Potency [2] | Potency [3] | Potency [4] | Potency [5] | Potency [6] | outcome [7] | outcome [16] | Potency [8] | Potency [9] | Potency [10] | Potency [11] | Potency [13]
active: Potency [12] 23.8 µM

CN(C1CCCCC1)C1CCCCC1
inactive: Potency [1] | Potency [2] | Potency [3] | Potency [4] | Potency [5] | Potency [6] | outcome [7] | Potency [15] | outcome [16] | Potency [8] | Potency [9] | Potency [10] | Potency [11] | Potency [17] | Potency [12] | Potency [13]

c1ccc2sc(SNC3CCCCC3)nc2c1
active: Potency [12] 60.4 µM and 48.6 µM
inactive: Potency [1] | Potency [2] | Potency [3] | Potency [4] | Potency [5] | Potency [6] | outcome [7] | outcome [16] | Potency [8] | Potency [9] | Potency [10] | Potency [11] | max activation [18] 11.8% | outcome [19] | Potency [20] | Potency [13]

O=C(NCNC(=O)NC1C(=O)NC(=O)N1CO)NC1C(=O)NC(=O)N1CO (configuration not stated)
inactive: Potency [1] | Potency [2] | Potency [14] | Potency [5] | outcome [7] | outcome [16] | Potency [9] | Potency [10] | Potency [11] | Potency [17]

NP(N)(=O)NC(=O)c1ccc(F)cc1
inactive: Potency [1] | Potency [2] | Potency [3] | Potency [4] | Potency [5] | Potency [6] | outcome [7] | outcome [16] | Potency [8] | Potency [9] | Potency [10] | Potency [11] | Potency [17] | Potency [12] | max activation [18] 0.566% | outcome [19] | Potency [20] | Potency [13]

CCCCCCCCCCCC[N+](C)(C)CCOc1ccccc1
inactive: Potency [1] | Potency [2] | outcome [16] | Potency [11] | max activation [18] -6.32% | Potency [13]
active: Potency [3] 54.5 µM and 13.3 µM | Potency [4] 24.3 µM and 23.7 µM | Potency [5] 43.7 µM | Potency [6] 55 µM and 26.8 µM | Potency [8] 61.1 µM | Potency [10] 43.3 µM | Potency [17] 61.1 µM

Nc1cccc2ccccc12
active: Potency [12] 48.9 µM and 61.1 µM
inactive: Potency [1] | Potency [2] | Potency [3] | Potency [4] | Potency [5] | Potency [6] | outcome [7] | outcome [16] | Potency [8] | Potency [9] | Potency [10] | Potency [11] | Potency [17] | Potency [13]

OCCCl
inactive: Potency [1] | Potency [2] | Potency [14] | Potency [5] | outcome [7] | Potency [8] | Potency [9] | Potency [10] | Potency [11] | Potency [17] | Potency [12] | Potency [13]

FC(Cl)(Cl)C(F)(Cl)Cl
inactive: Potency [1] | Potency [2] | Potency [3] | Potency [5] | Potency [6] | outcome [7] | Potency [8] | Potency [9] | Potency [10] | Potency [11] | Potency [17] | Potency [12] | Potency [13]

OCCSSCCO
inactive: Potency [1] | Potency [2] | Potency [4] | Potency [5] | Potency [6] | outcome [7] | Potency [15] | outcome [16] | Potency [8] | Potency [9] | Potency [10] | Potency [11] | Potency [17] | Potency [12] | Potency [13]

NNCCO
inactive: Potency [1] | Potency [2] | Potency [3] | Potency [4] | Potency [5] | Potency [6] | outcome [7] | Potency [9] | Potency [10] | Potency [11] | Potency [12] | Potency [13]

N#CC1(N=NC2(C#N)CCCCC2)CCCCC1
inactive: Potency [1] | Potency [2] | Potency [3] | Potency [5] | Potency [6] | outcome [7] | Potency [15] | outcome [16] | Potency [9] | Potency [10] | Potency [11] | Potency [17] | Potency [13]
